For 66 compounds, inhibition results are on record in PubChem BioAssay AID651610 (Broad Institute, 2012).

Several values for one entry are separate records, joined by “and”; a condition that tells them apart may be missing. Identical values can stand only once. The campaign covered roughly 360,000 compounds. About 3,900 (1.1%) were called active. The sample holds actives, similar compounds and a random draw of the others, so the mix is not that of the screen. Values without a mark were called inactive.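 Rule for the calls: active = mean replicate inhibition score of at least 50 and every replicate individually at or above 50; inconclusive = only one of the two criteria met; inactive = mean below 50 and not all replicates reaching 50.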

This assay in a line: blockers of JRFL envelope-mediated fusion – HeLa-JRFL effector, CEM21 target cells, luciferase, primary screen (AID 651610).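 Note: 0% = plate neutral controls and 100% = maraviroc near 300 nM.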 To be noted: HeLa-JRFL Env/CEM21 cell fusion, hits give high values.

For orientation: inhibition means the drop in the measured response relative to a control, in per cent. `COc1cccc(-c2nc(CS(=O)(=O)CC(=O)NCCc3ccc(OC)c(OC)c3)c(C)o2)c1`: the inhibition (at 16.7 µM unless noted) is 28.2% [at 12.3 µM].
On to `COc1ccc(/C=N/N(C)C2=NS(=O)(=O)c3ccccc32)cc1OC`, for which the inhibition (at 16.7 µM unless noted) is 1.34% [at 12.3 µM].
For `O=C(Nc1cccn(Cc2c(Cl)cccc2Cl)c1=O)c1ccc(Cl)cc1`, for the setting “at 16.7 µM unless noted”, the inhibition is 76.4% [at 12.3 µM] (active).
Consider `CCOC(=O)N1CCN(C(c2ccnc3ccccc23)c2nnnn2-c2c(C)cccc2C)CC1` (configuration not stated), for which the inhibition (at 16.7 µM unless noted) is 14.5% [at 12.3 µM].
On the same count and under the same terms, as for `C[C@H](CO)N1C[C@H](C)[C@H](CN(C)C(=O)Nc2ccc(C(F)(F)F)cc2)OCCCC[C@H](C)Oc2ccc(NC(=O)C3CCCCC3)cc2C1=O`, the figure is 9.61%; as for `COc1ccc(C(CNC(=O)c2ccc(NS(=O)(=O)c3ccc(F)c(C)c3)cc2)N(C)C)cc1` (configuration not stated), -1.84% [at 12.3 µM]; as for `Cc1cccnc1C(NC(=O)C1CCN(Cc2ccc(Cl)c(Cl)c2)CC1)c1ccc(Cl)cc1` (configuration not stated), 62.7% [at 12.3 µM] (active).
Same read-out and setting: the value for `O=C(CCS(=O)(=O)c1ccccc1)NC1CCCC1` was 11.3% [at 12.3 µM].
Consider `C[C@@H]1CCCCO[C@H](CN(C)Cc2ccc(C(F)(F)F)cc2)[C@H](C)CN([C@@H](C)CO)C(=O)c2cc(N(C)C)ccc2O1`, for which the inhibition (at 16.7 µM unless noted) is 6.26%.
Same read-out and setting: as for `CO[C@@H]1CN(C)C(=O)c2cc(NC(C)=O)ccc2OC[C@H](C)N(C(=O)CC2CC2)C[C@@H]1C`, the figure is -18.3%.
With `CS(=O)(=O)Nc1ccc2c(c1)[C@H]1C[C@H](CC(=O)NCc3ccc(Cl)cc3)O[C@@H](CO)[C@H]1O2`, the inhibition (at 16.7 µM unless noted) is -3.71%.
The same measure, in the same setting: as for `COc1cccc(NC(=O)N[C@@H]2CC[C@H](CC(=O)NCc3ccccn3)O[C@H]2CO)c1`, the figure is -38%; as for `COc1cccc(-c2cnc3c(c2)C(=O)N([C@H](C)CO)C[C@H](C)[C@H](CN(C)C(=O)NC(C)C)O3)c1`, 7.31%; as for `Cc1noc(C)c1NC(=O)Nc1ccc2c(c1)C(=O)N([C@H](C)CO)C[C@@H](C)[C@H](CN(C)S(=O)(=O)c1ccc(Cl)cc1)OCCCC[C@H](C)O2`, -20.3%.
On to `COc1ccc(CN(C)C[C@H]2Oc3c(NC(=O)Nc4ccccc4)cccc3C(=O)N([C@@H](C)CO)C[C@@H]2C)cc1`, for which the inhibition (at 16.7 µM unless noted) was 6.99%.
Regarding `Cn1c(Cc2cccc3ccccc23)nnc1SCC(=O)N1CCN(c2cccc(Cl)c2)CC1`, the inhibition (at 16.7 µM unless noted) was 94.5% [at 12.3 µM] (active).
Same read-out and setting: the value for `O=C(O)CC/C(=C\c1cc2c(cc1Br)OCO2)c1nc2ccccc2s1` was -9.93% [at 12.3 µM].
On the same count and under the same terms, as for `COc1ccc(C(CCNCc2ccccc2F)c2ccc(F)cc2)cc1` (configuration not stated), the figure is -1.51% [at 12.3 µM]; as for `Cc1ccc(S(=O)(=O)Nc2cccc3c2O[C@@H](CN(C)C(=O)Nc2ccccc2)[C@H](C)CN([C@@H](C)CO)C3=O)cc1`, 8.55%; as for `COc1ccc(NC(=O)Nc2ccc3c(c2)C(=O)N([C@@H](C)CO)C[C@@H](C)[C@@H](CN(C)Cc2ccncc2)OCCCC[C@@H](C)O3)cc1`, -12.5%.
The same measure, in the same setting: as for `CCN(C[C@H]1N[C@@](CC)(C(=O)OC)[C@H]2C(=O)N(Cc3ccccc3)C(=O)[C@@H]12)S(=O)(=O)c1ccc(C(F)(F)F)cc1`, the figure is 99.4% [at 12.3 µM] (active); as for `CCN1C(=O)[C@@H]2[C@@H](c3ccc(-c4ccccc4)cc3)N3CCCC[C@@]3(C(=O)OC)[C@@H]2C1=O`, -3.15% [at 12.3 µM].
As for `C[C@@H]1CN([C@@H](C)CO)C(=O)Cc2cc(NC(=O)C3CCCCC3)ccc2O[C@@H]1CN(C)CC1CCCCC1`, the inhibition (at 16.7 µM unless noted) was -8.61%.
Still for that read-out and setting: the value for `CN1CCn2cnc(C(=O)NCC(=O)OC(C)(C)C)c2C1=O` was 2.91% [at 12.3 µM].
The same measure, in the same setting: the value for `Cc1oc2c(F)c(F)c(F)c(F)c2c1S(=O)(=O)Nc1cccc(C(F)(F)F)c1` was 55% [at 12.3 µM] (active); that for `CC12C(=O)N(c3ccccc3)C(=O)C1C(c1ccccc1)N1CCCN12` (configuration not stated) was 6.12% [at 12.3 µM]; that for `C[C@@H]1CN([C@@H](C)CO)S(=O)(=O)c2ccc(C#CC3CCCC3)cc2O[C@H]1CN(C)S(C)(=O)=O` was 6.95%.
On the same count and under the same terms, as for `Cc1ccc(S(=O)(=O)Nc2ccc3ncccc3c2)cc1`, the figure is 60.8% [at 12.3 µM] (active); as for `COc1ccccc1NC(=O)CSc1nnc(Cn2nnc(-c3ccccc3)n2)n1-c1ccccc1`, -41.2% [at 12.3 µM].
With `COc1ccc(CCNC(=O)C2CCCN(Cc3nc(-c4cccc(Cl)c4)oc3C)C2)cc1OC` (configuration not stated), the inhibition (at 16.7 µM unless noted) was 81.2% [at 12.3 µM] (active).
Regarding `CCN(C[C@H]1N[C@@](Cc2ccccc2)(C(=O)OC)[C@H]2C(=O)N(Cc3ccccc3)C(=O)[C@@H]12)C(=O)c1ccc(C)cc1`, under “at 16.7 µM unless noted”, the inhibition was -47.2% [at 12.3 µM].
Still for that read-out and setting: the value for `Cc1ccc(S(=O)(=O)NCC[C@@H]2CC[C@H](NC(=O)c3ccccn3)[C@H](CO)O2)cc1` was -12.9%; that for `Cc1ccc(-c2noc(CSc3nnc(-c4cccs4)n3C)n2)cc1` was 19.8% [at 12.3 µM]; that for `CC[C@@]12C(=O)N(c3ccccc3)C(=O)N1[C@H](c1ccc(Br)cc1)[C@@H]1C(=O)N(C(C)(C)C)C(=O)[C@@H]12` was 59.8% [at 12.3 µM] (active).
As for `C=CCOCCN(C)C1=NS(=O)(=O)c2ccccc21`, the inhibition (at 16.7 µM unless noted) was 1.56% [at 12.3 µM].
`COc1ccccc1-c1cnc2c(c1)C(=O)N([C@@H](C)CO)C[C@H](C)[C@@H](CN(C)C(C)=O)O2`: the inhibition (at 16.7 µM unless noted) was 0.851%.
On the same count and under the same terms, as for `COC(=O)C[C@H]1CC[C@H](NC(=O)c2ccccc2)[C@@H](CO)O1`, the figure is -4.18%; as for `C#Cc1cc(N2CCN(C(=O)c3ccoc3)CC2)n2nc(-c3cccc(Cl)c3)cc2n1`, 2.89% [at 12.3 µM]; as for `CC(=O)c1ccc(-c2nnc(CCC(=O)N(C)Cc3cnc4ccccn34)o2)s1`, 0.752% [at 12.3 µM].
On the same count and under the same terms, the value for `C[C@@H]1Cn2cnc(C(=O)Nc3ccc(CNC(=O)OC(C)(C)C)cc3)c2C(=O)N1` was 58.6% [at 12.3 µM] (active); that for `CCCCCCSc1ccc([C@@H]2[C@@H]3C(=O)N(CC)C(=O)[C@@H]3[C@]3(C(=O)OC)CCCCN23)cc1OC` was 73.2% [at 12.3 µM] (active).
On the same count and under the same terms, the value for `CSc1ccc(CN2CCC2(C)C(=O)NCc2ccccc2Br)cc1` (configuration not stated) was 26.2% [at 12.3 µM]; that for `Cn1c(Nc2cccc(Cl)c2)nc2ccccc21` was -29.5% [at 12.3 µM]; that for `COc1ccc(NC(=O)Nc2ccc3c(c2)CC(=O)N([C@@H](C)CO)C[C@H](C)[C@@H](CN(C)S(=O)(=O)c2cn(C)cn2)O3)cc1` was 13%.
As to `Cc1cc(C)cc(OCC(=O)NCc2cc(C)nc3ccccc23)c1`, the inhibition (at 16.7 µM unless noted) was 31.3% [at 12.3 µM].
Same read-out and setting: as for `COc1ccc(C(=O)Nc2nc(-c3ccc(S(=O)(=O)N4CCOCC4)cc3)cs2)cc1`, the figure is 93.5% [at 12.3 µM] (active); as for `O=C(CSc1nnc(Cc2ccccc2)n1-c1ccccc1)N1CCOCC1`, -26.5% [at 12.3 µM].
Still for that read-out and setting: the value for `CO[C@@H]1CN(C)C(=O)c2ccc(NC(=O)c3ccc(F)cc3)cc2OC[C@H](C)NC[C@@H]1C` was -0.21%; that for `Cc1ccc(S(=O)(=O)NCC[C@H]2CC[C@@H](NC(=O)C3CCOCC3)[C@@H](CO)O2)cc1` was 5.57%; that for `O=C(Nc1ccc(F)cc1)N[C@H]1C=C[C@@H](CC(=O)N2CCOCC2)O[C@H]1CO` was -5.7%.
In the case of `Cc1noc(C)c1S(=O)(=O)N(C)C[C@H]1OCCCC[C@H](C)Oc2ccc(NC(=O)c3ccccc3)cc2C(=O)N([C@@H](C)CO)C[C@H]1C`, the inhibition (at 16.7 µM unless noted) was -37.3%.
`C[C@@H]1CN([C@@H](C)CO)S(=O)(=O)c2ccc(C#Cc3ccncc3)cc2O[C@@H]1CN(C)S(=O)(=O)c1ccccc1`: the inhibition (at 16.7 µM unless noted) was 19.4%.
For `Cc1ccc(-c2ccc3c(c2)O[C@H](CN(C)C(=O)Nc2ccccc2)[C@@H](C)CN([C@@H](C)CO)S3(=O)=O)cc1`, the inhibition (at 16.7 µM unless noted) is -12.9%.
The same measure, in the same setting: the value for `C[C@@H]1CN([C@H](C)CO)S(=O)(=O)c2ccc(-c3ccncc3)cc2O[C@@H]1CN(C)C(=O)Nc1ccc(C(F)(F)F)cc1` was 27.4%.
As to `C[C@@H]1CN([C@@H](C)CO)S(=O)(=O)c2ccc(Br)cc2O[C@H]1CN(C)S(=O)(=O)c1ccccc1`, the inhibition (at 16.7 µM unless noted) is 18.6%.
As for `C[C@@H]1CN([C@@H](C)CO)S(=O)(=O)c2ccc(-c3cccc(F)c3)cc2O[C@@H]1CN(C)S(=O)(=O)c1ccccc1`, the inhibition (at 16.7 µM unless noted) is 92.8% (active).
With `Cc1ccc(-c2ccc3c(c2)O[C@H](CN(C)C(=O)Nc2ccc(C(F)(F)F)cc2)[C@@H](C)CN([C@H](C)CO)S3(=O)=O)cc1`, the inhibition (at 16.7 µM unless noted) is 57.4% (active).
The same measure, in the same setting: the value for `C[C@@H]1CN([C@H](C)CO)S(=O)(=O)c2ccc(-c3cccc(F)c3)cc2O[C@H]1CN(C)S(=O)(=O)c1ccc(F)cc1` was 30%; that for `C[C@H](CO)N1C[C@H](C)[C@H](CN(C)S(=O)(=O)c2ccccc2)Oc2cc(Br)ccc2S1(=O)=O` was 78% (active).
With `C[C@H]1CN([C@@H](C)CO)S(=O)(=O)c2ccc(-c3cccc(F)c3)cc2O[C@@H]1CN(C)C`, the inhibition (at 12.3 µM) is 0.788%; the inhibition (at 16.7 µM) is -8.73% and -21.2%.
For the compound `CC(=O)N(C)C[C@H]1Oc2cc(C#Cc3ccccc3F)ccc2S(=O)(=O)N([C@@H](C)CO)C[C@H]1C`, the inhibition (at 16.7 µM unless noted) is 17.7%.
The same measure, in the same setting: the value for `COc1cccc(NC(=O)N(C)C[C@H]2OCc3ccccc3-c3ccccc3C(=O)N([C@H](C)CO)C[C@@H]2C)c1` was 17.7%; that for `C[C@@H]1CN([C@H](C)CO)C(=O)Cc2cc(NC(=O)NC3CCCCC3)ccc2O[C@H]1CN(C)Cc1ccc(Cl)c(Cl)c1` was -10.2%.
Turning to `CC(C)CC#Cc1ccc2c(c1)O[C@@H](CN(C)C(=O)Nc1ccccc1F)[C@@H](C)CN([C@@H](C)CO)S2(=O)=O`, under “at 16.7 µM unless noted”, the inhibition was 9.38%.
As for `O=C(O)C(=Cc1ccc([N+](=O)[O-])cc1)CCc1ccccc1`, the inhibition (at 16.7 µM unless noted) was -1.24% [at 12.3 µM].
Regarding `CC(C)(C)OC(=O)CNC(=O)c1[nH]cnc1C(=O)N[C@@H](Cc1ccccc1)C(=O)OCc1ccccc1`, the inhibition (at 16.7 µM unless noted) was 6.73% [at 12.3 µM].
